According to PubChem BioAssay AID493201 (National Center for Advancing Translational Sciences (NCATS), 2011):
Inconclusive results are not listed. Values without a mark were called inactive. Activity calls are given as the source filed them. Calls come from the whole dose curve; as a rule, active = well fitted activation curve with a large enough effect; inconclusive = small, poorly fitted or top-dose-only effect; inactive = no such curve, though single readings can be large or run the other way.

Assay: qHTS Assay for Identifying a Potential Treatment of Ataxia-Telangiectasia: Secondary assay (no NCS) hit validation;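 note: phosphorylated KAP1 signal as a proxy for ATM-like kinase activity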; for activation: 0% is about no effect
Details: A-T patient fibroblasts, AlphaLISA, no DNA damage added, 90 min; series mostly up to 76.9 µM; activation: at the top concentration
Method in brief: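 Without NCS-induced DNA breaks, ATM-like activity scored as phospho-KAP1 AlphaLISA signal (pKAP1/total KAP1 bead pair) in ATM-null F2112 fibroblasts; compound series up to 76.7 uM final, 37C incubation, lysates read on AlphaScreen protocol.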
Potency is the fitted concentration of half-maximal effect.

SMILES | activation [%] | Potency
Cc1cc2c(c(=O)o1)C(CCC1CCCCC1)C(C#N)=C(N)O2 (stereo not given) | 10.2 | –
Cc1ccc2c(c1)C(=O)CC(O)(C(F)(F)F)O2 (stereo not given) | -4.3 | –
C/C=C\C=C/C(=O)Nc1cccc(C2=NOC3(C2)C[C@@H](C(N)=O)N(C(=O)COc2ccc(Cl)cc2)C3)c1 (stereo not given in full) | -5.08 | –
COc1ccc(NCc2cc(=O)oc3cc(NC(C)=O)ccc23)cc1 | 7.53 | –
Cc1ccccc1S(=O)(=O)Oc1ccc2ccc(O)cc2c1 | -2.15 | –
CCC(C)N1C(=S)SC(C)(C)C1N(O)C(=O)NC1CCCCC1 (stereo not given) | -0.848 | –
CN1C[C@@H]2C(c3ccccc3)C3(c4ccccc4)CC2(C3)[C@H]1c1ccccc1 (stereo not given in full) | – | 20.7 µM (active)
COc1ccc(-c2cc(C(F)(F)F)c(C#N)c(SCC(=O)O)n2)cc1OC | -4.24 | –
CNC(=S)N(CCO)Cc1cc2cc3c(cc2[nH]c1=O)OCCO3 | -8.47 | –
Cc1nn(C)c(Cl)c1CN1CCN(C2CCCC2)C(CCO)C1 (stereo not given) | -1.74 | –
CCc1ccc(NC(=O)N[C@H](C(=O)O)C(C)CC)cc1 (stereo not given in full) | -2.54 | –
CCOc1cccc(C(=O)Nc2ccccc2N2CCN(C(=O)C(C)C)CC2)c1 | -5.38 | –
CN(C)c1cc(Nc2ccc(O)cc2)c([N+](=O)[O-])c2nonc12 | 15.3 | –
Clc1cccc(CN2CCC(Cc3ccccc3)CC2)c1 | 1.74 | –
O=C(CCCn1nnnc1CN1CCOCC1)N1CCC(c2ccc(F)cc2)C1 (stereo not given) | -5.38 | –
CC(C)(CO)NC(=O)c1ccc2c(c1)C(=O)c1ccccc1-2 | 0 | –
CCN1C/C(=C/c2sccc2C)c2nc3ccccc3c(C(=O)O)c2C1 | – | 16.4 µM (active)
c1ccc(CSc2nnc(-c3ccco3)n2Cc2ccco2)cc1 | -5.38 | –

SMILES | activation [%] | Potency
O=C(c1ccc(F)cc1)N1CCC(c2ccccc2)C1 (stereo not given) | -9.68 | –
O=C(CN1C(=O)c2cccc([N+](=O)[O-])c2C1=O)NCc1ccccc1 | 22.6 | –
CCCN1C2CCCC1CC(NC(=S)Nc1cccc(C)c1C)C2 (stereo not given) | 31.4 | –
COc1ccc(NS(=O)(=O)c2ccc(N3CC(O)=C(c4ccccc4)C3=N)cc2)cc1 | -5.38 | –
C=CCOC(=O)C1=C[C@H](c2coc3ccccc3c2=O)C[C@H](OCc2ccc(CO)cc2)O1 | 15.3 | –
CCOc1ccc(NC2=CC(=O)CCC2)cc1 | 2.15 | –
CNC(=O)c1ccc(-c2cc3onc(-c4ccccc4)c3c(=O)n2C)cc1 | – | 18.4 µM (active)
COc1cccc(/C=N/NC(=O)c2cc3cc([N+](=O)[O-])ccc3s2)c1O | – | 46.3 µM (active)
CC(=O)NNC(=O)CN1C(=O)/C(=C/c2ccccc2)SC1=S | 4.35 | –
CN(Cc1ccccc1)C(=O)c1cccc(N2C(=O)C3CC=CCC3C2=O)c1 (stereo not given) | -19.5 | –
O=C(O)CCCC(=O)N1N=C(c2ccccc2)CC1c1cccs1 (stereo not given) | 0 | –
CSc1nc2ccccc2nc1N(C)S(=O)(=O)c1ccc(C)cc1 | – | 36.8 µM (active)
O=C(C[n+]1cccc2ccccc21)c1ccc(NC(=O)c2ccccc2)cc1 | -0.848 | –
CCN(CC)c1ccc2cc(-c3nc4ccccc4[nH]3)c(=O)oc2c1 | -1.08 | –
COc1ccccc1N1CCN(C(=O)c2cc(=O)c3c(C)cc(C)cc3o2)CC1 | -2.54 | –
COc1ccc(Nc2cc3n(c(=O)n2)CCc2cc(OC)c(OC)cc2-3)cc1 | 4.35 | –
O=C(O)c1ccc(/C=C/c2nc3ccccc3c(=O)[nH]2)cc1 | 6.09 | –
